ALR H2O2 inh: inhibitors of human ALR sulfhydryl oxidase, primary screen, biochemical, H2O2 detection, HRP-luminol luminescence, single point; inhibition, % (concentration not given with the values); 3.8% of 290,000 active; purified ALR, DTT oxidation; FAD-linked sulfhydryl oxidase ALR (Homo sapiens), P55789; AID 485317, 2010;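 active means mean replicate inhibition above about 79%, with every replicate also reaching it, limit read from the data; inconclusive means only one of the two criteria met; inactive means mean below limit and not every replicate reaching it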
Target sequence (P55789 whole entry, looked up): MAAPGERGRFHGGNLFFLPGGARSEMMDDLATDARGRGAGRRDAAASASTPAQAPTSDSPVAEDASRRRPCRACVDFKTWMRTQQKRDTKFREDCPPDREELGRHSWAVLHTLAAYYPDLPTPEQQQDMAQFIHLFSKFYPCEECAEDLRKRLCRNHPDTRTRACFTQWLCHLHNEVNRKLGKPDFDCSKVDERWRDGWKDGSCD
SMARCA2 activ: SMARCA2 (BRM) function activators, primary screen, cell-based, luminescence, high throughput; MG213 cells, MMTV-luciferase reporter, dexamethasone, overnight; activation, % at 9.1 µM; 1% of 370,000 active; AID 652017, 2013; in the data active means activation above about 7.8%;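 further: 0% = vehicle wells and 100% = reference activator wells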
MIN6 prolif: inducers of MIN6 beta-cell proliferation, primary screen, ATP luminescence, uHTS; proliferation, % at 10 µM; 0.29% of 330,000 active; MIN6 cells proliferation, ATPlite luminescence, 48 h; cells starved in 0.2% serum; 100% = growth in 10% serum;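 active means compounds whose signal lies at least 3.5 SD above the mean of all wells on their plate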;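 further: 0% = DMSO-treated cells in low-serum medium and 100% = 10% serum control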
M18AAP inhibitor: PfM18AAP inhibitors, malaria aminopeptidase, primary screen, biochemical, QFRET, recombinant enzyme; H-Glu-NHMec fluorogenic cleavage; inhibition, % at 7.35 µM; 1.2% of 290,000 active;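 active means inhibition above the campaign mean inhibition over all tested compounds plus 3 SD, cut at about 28% in these data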;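 further: 0% = plate median of test compound wells and 100% = 2 mM ZnCl2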
GASC-1 inh: inhibitors of GASC-1 histone demethylase, primary screen, biochemical, fluorescence, DELFIA europium; Lysine-specific demethylase 4C (Homo sapiens), Q9H3R0; GST-JMJD2C(1-420) H3K9me3 demethylation; inhibition, % at 2.35 µM; 0.069% of 330,000 active; AID 2099, 2009;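 active means more than half of a compound's replicate wells show inhibition beyond 50%, single wells judged on their own value; inconclusive means some, but no more than half, of replicates pass 50% inhibition; inactive means no replicate passes 50% inhibition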;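 further: signal counts dimethyl H3K9 product captured on neutravidin plate; 0% = median of DMSO wells and 100% = 0.3 times that DMSO median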
Target sequence (Q9H3R0 1-420 limits assumed): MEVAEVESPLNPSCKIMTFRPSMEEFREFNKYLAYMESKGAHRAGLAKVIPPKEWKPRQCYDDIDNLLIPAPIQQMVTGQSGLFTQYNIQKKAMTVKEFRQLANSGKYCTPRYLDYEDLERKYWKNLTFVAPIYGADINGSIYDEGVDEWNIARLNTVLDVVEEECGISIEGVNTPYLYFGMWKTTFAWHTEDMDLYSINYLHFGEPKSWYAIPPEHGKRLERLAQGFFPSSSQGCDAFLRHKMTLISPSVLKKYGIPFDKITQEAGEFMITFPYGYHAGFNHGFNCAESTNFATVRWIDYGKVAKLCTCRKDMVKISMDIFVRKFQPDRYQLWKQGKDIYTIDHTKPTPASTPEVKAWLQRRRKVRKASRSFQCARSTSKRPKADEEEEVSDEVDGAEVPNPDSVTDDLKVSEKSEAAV
Granule exo inh: LAMP-1 surface exposure blockers, TALL-104 cells – cell-based, flow cytometry, MLPCN library, primary screen; TALL-104 LAMP-1 surface exposure; cells stimulated with thapsigargin and PMA; 0.66% of 360,000 active; inhibition, % at 10 µM; AID 651702, 2012;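 active means inhibition above about 55%, limit read from the data; inconclusive means no clear call, values can overlap the other calls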
* = called active by the depositor; ? = inconclusive; . = not tested or not shown. Sampled rows, rich in hits. Any-hit rate of the full collection: about 5.4%.

SMILES	ALR H2O2 inh	SMARCA2 activ	MIN6 prolif	M18AAP inhibitor	GASC-1 inh	Granule exo inh
CNC(=S)Nc1ccc(Nc2ccccc2)cc1	99.0*	2.1	-3.9	6.6	9.5	-1.8
COCCCNC(=S)N/N=C/c1ccc(O)cc1	99.5*	1.9	-2.5	9.4	-0.8	0.9
CC(C)n1nnnc1C1(C)Cn2nccc2C(=O)N1Cc1cccc(C(F)(F)F)c1 (configuration not stated)	.	-2.7	.	.	.	.
CCn1c(N)c(C(=O)Nc2ccccc2C(=O)OC)sc1=S	8.8	1.6	-0.1	-9.8	-7.6	-4.9
CCCS(=O)(=O)N1CCC(C(=O)NCCc2ccc(C)cc2)CC1	5.0	0.2	-4.0	-7.9	-3.1	-0.5
NS(=O)(=O)c1ccc(CCNC(=O)CSc2ccc3ccccc3c2)cc1	99.3*	-2.5	-1.2	5.8	-2.6	-1.7
COc1ccc(N2CCN(C(=O)CN(c3cccc(OC)c3)S(=O)(=O)c3ccccc3)CC2)cc1	37.9	-1.5	-2.1	0.4	-4.9	3.7
CCOC(=O)c1nn(-c2ccc(C)c(C)c2)cc1O	97.3*	7.0	-2.3	-3.8	7.5	0.3
CCOc1ccc(C(C)=O)cc1N1C(=O)C2C3C=CC(C3)C2C1=O (configuration not stated)	2.8	.	-2.3	-1.6	20.3	-4.4
C=CCc1c(C)nc(-c2ccccc2)nc1Nc1ccc(O)cc1	99.0*	-3.2	-2.5	-4.0	-0.9	-1.4
CCN(CC)c1cccc(OCC(=O)N2c3ccccc3CC2C)c1 (configuration not stated)	98.2*	0.2	-3.4	.	3.6	-12.8
Cc1ccccc1NS(=O)(=O)c1cccc2nonc12	96.2*	0.8	2.8	-1.4	8.4	-2.5
Fc1ccccc1N1CCN(Cc2nc(-c3ccccc3)no2)CC1	-16.7	-1.6	2.3	-9.1	-8.2	-0.6
C=CC(=O)NCC1OCCc2ccccc21 (configuration not stated)	-17.5	-2.9	-0.5	-1.2	-2.6	-2.1
Cc1cc(C)c2c(N)c(C(=O)Nc3cccc(C)c3C)sc2n1	23.6	2.9	-3.1	3.0	-2.1	34.9
O=C(NCC1CCN(C(=O)C(=O)c2cccs2)CC1)c1ccc2c(c1)OCO2	.	-1.0	.	.	.	.
COc1cccc(OCC(C)CN2CCC(C(O)(c3ccccc3)c3ccccc3)CC2)c1 (configuration not stated)	.	-5.2	.	.	.	.
O=C(NNS(=O)(=O)c1ccc([N+](=O)[O-])cc1)c1ccc2ccccc2c1O	98.1*	-2.0	-0.7	14.6	2.0	12.5
CCCCN(C)c1nc(C)nc2c1nnn2Cc1ccccc1	.	-2.2	.	.	.	.
COCCCn1c(SCCc2ccccc2)nc2cc(OC)c(OC)cc2c1=N	1.8	0.5	-6.7	2.0	-16.0	59.9*
COc1ccc(-c2nc(CS(=O)(=O)CC(=O)NCCc3ccc(C)cc3)c(C)o2)cc1	-20.7	-2.5	-3.1	-1.4	1.7	-5.4
CC(=O)Nc1cccc(-c2csc(Nc3ccc(C)cn3)n2)c1	98.8*	3.2	0.0	-6.3	0.5	-1.7
COc1cccc(-n2c(SC3CCOC3=O)nc3ccccc3c2=O)c1 (configuration not stated)	94.6*	-0.6	-0.4	-0.2	3.5	-1.6
Cc1ccc(C(=O)CSc2nc(C)cc(SCc3nnc(-c4ccccc4)o3)n2)cc1	-1.4	-0.9	0.1	1.3	0.5	7.8
O=Cc1ccc(-c2ccc(C(=O)O)cc2)o1	-2.4	-1.6	2.3	-12.8	7.4	-1.0
SMILES	ALR H2O2 inh	SMARCA2 activ	MIN6 prolif	M18AAP inhibitor	GASC-1 inh	Granule exo inh
COC(=O)c1cnc2ccccc2n1	-0.6	7.8*	-0.1	-0.8	-2.0	-2.0
COC(=O)[C@H](C(C)C)N(CCc1cn(Cc2ccc(C)cc2)nn1)S(=O)(=O)c1ccc(F)cc1Br	.	-3.0	.	.	.	.
COc1cc(C2N(Cc3ccccc3)CCN2Cc2ccccc2)ccc1OC(C)=O	8.6	-0.3	-1.2	8.5	-20.0	31.4
COc1cc(C2Nc3ccccc3NC3=C2C(=O)CC(C)(C)C3)cc(OC)c1OC (configuration not stated)	74.5	4.0	-4.8	9.3	-8.1	-0.6
c1ccc(COc2ncnc3c2ncn3CCCNCC(c2ccccc2)c2ccccc2)cc1	.	-1.3	.	.	.	53.3
COCC(=O)N1CCN(C(=O)C(=O)c2cccc(C(F)(F)F)c2)CC1	.	-6.9	.	.	.	.
O=C(Oc1ccc(C(=S)N2CCOCC2)cc1)c1ccccc1F	12.1	-3.1	-4.4	29.3*	7.1	7.7
CN(C)c1ccc(NC(=O)CSc2nc3ccccc3c(=O)n2CC2CCCO2)cc1 (configuration not stated)	86.8*	1.3	-3.2	8.0	1.2	-6.9
COc1cc(/C=N/NC(=O)CCN2CCCCC2)ccc1O	98.9*	6.5	-1.4	-12.7	5.6	-2.7
Nc1ccc2nc(-c3ccccn3)[nH]c2c1	.	6.4	-3.4	2.9	2.8	0.8
Cc1ccc(S(=O)(=O)NNC(=O)NC23CC4CC(CC(C4)C2)C3)cc1	93.7*	-2.5	0.0	-2.8	-4.7	-2.7
O=C1C2CCCN2C(=O)N1CCCN1CCN(c2cccc(Cl)c2)CC1 (configuration not stated)	36.8	-2.8	-0.4	-2.9	-6.7	6.9
Nc1c(S(=O)(=O)c2ccccc2)c2nc3ccccc3nc2n1C1CC1	98.5*	4.6	-1.6	0.8	-14.6	-4.0
O=c1cc(NC2CCCCCC2)[nH]c(=O)[nH]1	13.8	1.0	-2.0	-2.8	54.2*	-0.8
CCc1c(C)[nH]n(-c2ccc(Oc3ccccc3)c(S(=O)(=O)O)c2)c1=O	99.4*	.	-2.0	0.8	.	-1.0
COc1nc(OC)nc(N2CCC(C(=O)N(C)Cc3ccccc3F)CC2)n1	.	2.2	.	.	.	.
CCOC(=O)c1c(CSc2ccsc2)n(C)c2cc(Br)c(O)c(CN(C)C)c12	97.4*	-2.3	-5.1	18.1	-7.1	16.5
Cc1ccc(S(=O)(=O)NCC(=O)N2CCN(c3ccccn3)CC2)s1	.	-5.3	.	.	.	.
Cc1ccc(CN2CCSc3ccc(C(=O)NCc4ccccn4)cc32)cc1	97.8*	0.3	-0.9	1.1	-1.6	39.5
Cc1cccc(NC(=O)C2CCCN(S(=O)(=O)c3cccc4nsnc34)C2)n1 (configuration not stated)	2.8	-1.7	-1.4	-2.4	-1.3	-3.8
